An excerpt weighted towards active compounds, which were near 6.2% of everything screened.
KB-3-1 cytotox – qHTS assay for MDR1-selective chemotherapeutics: Primary screen using the parental adenocarcinoma cell KB-3-1 | KB-3-1 viability, CellTiter-Glo ATP luminescence, 72 h | Potency, µM (series often up to 46.1 µM), hits mostly cytotoxic | 1.4% of 400,000 active | AID 1347075, 2019; note: % is set by controls: 0 for no effect and ±100 for the full control effect; nearly all actives have a fitted effect of over 60% in size
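72 h, 37 °C compound treatment of KB-3-1 parental cells; CellTiter-Glo added, 10 min, luminescence read. Data corrected against DMSO-only plates and normalized before curve fitting.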
S2 tox – Viability Counterscreen for Primary qHTS for Inhibitors of ATXN expression | Potency, µM (doses to about 56.7 µM), actives largely listed as cytotoxic | S2 cells (HEK-293 line with an ATXN2-luciferase reporter) viability, CellTiter-Fluor protease fluorescence, 24 h | 0.49% of 400,000 active; note: nearly all actives have a fitted effect of over 40% in size
KB-V1 cytotox – qHTS assay for MDR1-selective chemotherapeutics: Primary screen using the drug-selected MDR subline cells KB-V1; Potency, µM (doses to about 46.1 µM), hits mostly cytotoxic; AID 1347076, 2019; KB-V1 MDR cells viability, CellTiter-Glo, 72 h; 3.4% of 400,000 active; note: % is set by controls: 0 for no effect and ±100 for the full control effect; nearly all actives have a fitted effect of over 60% in size
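Cells of the MDR subline KB-V1 are plated, dosed with compound at multiple concentrations, and incubated 72 h at 37 degrees C; CellTiter-Glo is then added and luminescence read after 10 min.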
HT1080 IDH1KD tx – qHTS for induction of synthetic lethality in tumor cells producing 2HG: qHTS for the HT-1080-IDH1KD cell line | HT-1080 IDH1 knockdown viability, ATP luminescence, 48 h | Potency, µM (highest dose often 46.1 µM), for inactives: at the highest dose activity, negative = toxicity, most hits filed as cytotoxic | 2% of 360,000 active;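 note: 0% = DMSO wells and -100% = cell-free medium wells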
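Viability of IDH1-knockdown HT-1080 fibrosarcoma cells was assessed by CellTiter-Glo after 48 h at 37 °C with titrated compound; concentration-effect curves were classified by fit quality and response size.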
HT1080-NT tox – qHTS for induction of synthetic lethality in tumor cells producing 2HG: qHTS for the HT-1080-NT fibrosarcoma cell line; Potency, µM (top dose mostly 46.1 µM), for the others: at the highest dose activity, negative = less viability, hits mostly cytotoxic; HT-1080-NT fibrosarcoma viability, CellTiter-Glo ATP luminescence, 48 h; 1.6% of 360,000 active;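 note: NT is the 2HG producing partner of a matched IDH1 knockdown line; 0% = DMSO-treated cells and -100% = media-only wells without cells; nearly all actives have a fitted effect of over 55% in size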
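Viability by CellTiter-Glo luminescence after 48 h compound exposure at 37C of HT-1080-NT cells (750/well, RPMI, 5% FBS). % activity scaled between DMSO wells and medium-only wells, then curve-fitted and categorized by curve class.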
ATXN2 expr inh – Primary qHTS for Inhibitors of ATXN expression. AID 1745845, 2022. 0.72% of 360,000 active. HEK-293 ATXN2-luciferase reporter, luminescence, 24 h. Potency, µM (doses to about 57 µM), without a hit: top-dose activity change, negative = inhibition, usual class: inhibitors; note: % is set by controls: 0 for no effect and ±100 for the full control effect; nearly all actives have a fitted effect of over 55% in size
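ATXN2-luciferase reporter cells (luciferase flanked by upstream and downstream ATXN2 gene portions) were treated 24 h at 37 °C with compounds at up to 57 uM. SteadyGlo luminescence gave expression; GF-AFC fluorescence gave viability.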
The depositor's hits bear a star; i = inactive; ? = inconclusive; / = no result given; [ ] = another dose, or the depositor's remark. Calls come from the whole dose curve; as a rule, active = well fitted curve in the direction sought with a large enough effect; inconclusive = small, poorly fitted or top-dose-only effect, or another doubt; inactive = no such curve, though single readings can be large; an effect the other way counts as inactive or inconclusive. Potency is the fitted concentration of half-maximal effect.

SMILES | KB-3-1 cytotox | S2 tox | KB-V1 cytotox | HT1080 IDH1KD tx | HT1080-NT tox | ATXN2 expr inh
C=CCNC(=S)N/N=C(\C)c1cccc(OC)c1 | i | i | 23µM* | 11% | -4% | 7%
C[C@@H]1CN([C@@H](C)CO)C(=O)c2cc(C#CC(C)(C)O)cnc2O[C@@H]1CN(C)C(=O)c1ccccc1F | i | i | i | 10% | -2% | 4%
Cc1nc2cccnc2n1-c1cccc(C(=O)N2CCN(c3ccc(Cl)cc3)CC2)c1 | 12µM* | / | i | / | / | /
Cc1ccc(C(=O)N2CCN(Cc3ccc4c(c3)OCO4)CC2)c(Cl)c1 | ? | ? | i | 16µM* | -10% | 0%
N#CC(=Cc1ccncc1)c1ccccc1 | ? | ? | 13µM* | 11% | 11% | 24%
COCCN1C(=O)COc2ccccc2C1C(=O)NC1CCCCC1 (centres undefined) | i | i | i | 6% | 19% | 1%
Cc1cn([C@H]2C[C@H](O)[C@@H](/C=C/C(=O)NCCc3ccc(S(N)(=O)=O)cc3)O2)c(=O)[nH]c1=O | i | i | i | 18% | 16% | 5%
NC(=O)c1c(NC(=O)c2ccncn2)sc2c1CCCC2 | ? | / | i | / | / | /
COc1ccc(N2CCN(C(=O)c3c(C)nn(-c4ccc(F)cc4)c3-n3cccc3)CC2)cc1 | ? | i | ? | / | / | 2%
CC(CNC(=O)c1cc(-c2ccccc2)n[nH]1)c1ccccc1 (centres undefined) | i | / | i | / | / | /
O=C(Nc1ccc2c(c1)OCCO2)C1CCN(S(=O)(=O)c2ccccc2)CC1 | i | i | i | -1% | -15% | -7%
CCOc1ccc(NC(=O)C2CCN(c3nnnn3-c3ccccc3)CC2)cc1 | i | i | 8.2µM* | -1% | 0% | -7%
COc1ccc(NC(=O)Nc2ccccc2F)cc1 | ? | i | 18µM* | -9% | ? | 0%
CCCCCCOC(=O)Nc1ccc(S(=O)(=O)Nc2cccc([N+](=O)[O-])c2)cc1 | i | i | 21µM* | 0% | -1% | -31%
CC(=O)N1CCc2c(sc(NC(=O)c3ccc4c(c3)OCCO4)c2C#N)C1 | ? | i | ? | 12µM* | 18µM* | -24%
O=C(O)CSc1cc(NS(=O)(=O)c2ccc(Cl)cc2)c2ccccc2c1O | ? | i | ? | 26µM* | ? | ?
COC(=O)c1c(NS(=O)(=O)c2ccc3ccccc3c2)sc2c1CCCC2 | i | i | 16µM* | ? | -19% | -18%
CC1CCC(C(C)C)C(OCC(O)CN2CCN(Cc3ccccc3)CC2)C1 (centres undefined) | ? | i | ? | ? | 23µM* | -16%
CCCCc1ccc(NC(=O)Nc2cc(C)nn2C)cc1 | 6.5µM* | i | i | ? | ? | -12%
COc1ccccc1-c1cnc(C(O)c2ccc(C)cc2)[nH]1 (centres undefined) | i | i | i | -18% | -6% | 59%
Cc1c(CN(C)C)c2c(n1Cc1ccccc1)C(=O)c1ccccc1-2 | ? | ? | ? | 16µM* | 23µM* | -18%
COc1ccc(CC(=O)N(c2ccccc2)c2nc(C)cs2)cc1 | i | i | 16µM* | -4% | -6% | 8%
CCn1cc(C(=O)N2CCN(c3ccccc3F)CC2)c(=O)c2cc(S(=O)(=O)N(C)C3CCCCC3)ccc21 | i | i | i | / | / | -1%
CCc1nc2ccc(C(=O)Nc3ccc(NC(C)=O)cc3)cn2c1N(C)CCC(C)C | i | i | ? | ? | ? | 0%
O=C1Nc2ccccc2OC1CC(=O)N1CCN(c2cccc(C(F)(F)F)c2)CC1 (centres undefined) | i | i | ? | 20µM* | -15% | -18%
SMILES | KB-3-1 cytotox | S2 tox | KB-V1 cytotox | HT1080 IDH1KD tx | HT1080-NT tox | ATXN2 expr inh
CCn1c(N2CCN(S(=O)(=O)CC)CC2)nc2ccccc21 | i | i | ? | 12% | 11% | 3%
CCc1nnc(N/N=C/c2ccc(O)c(OC)c2)n1N | i | i | i | -11% | -28% | 3%
C=CC[C@H](CC(=O)N(CCO)Cc1ccccc1)C(=O)N[C@@H](COC(=O)[C@@H](CC=C)Cc1ccc(F)cc1)Cc1c[nH]c2ccccc12 | i | 28µM* | i | ? | ? | -23%
Cc1ccc(N(Cc2ccccc2)C(=O)c2ccc(F)c(S(=O)(=O)N3CCOCC3)c2)cc1 | ? | i | 3.7µM* | -4% | 1% | -9%
c1ccc(CN2CCC(N3CCN(Cc4ccc5c(c4)OCO5)CC3)CC2)cc1 | i | i | ? | 7% | 4% | -3%
CCCCOc1ccc(CNC(=O)CN2CCSc3ccccc32)cc1 | i | ? | ? | / | / | -5%
COc1ccc(NC(=O)CCCn2c(=O)c3sccc3n(Cc3ccc(C)cc3)c2=O)cc1 | i | i | i | -21% | -12% | -23%
Cn1cc(S(=O)(=O)c2ccccc2)c(=O)c2cc(F)c(N3CCCCCC3)cc21 | i | / | i | / | / | /
CCN(C(=O)CSc1nc2ccccc2nc1Cc1ccc(F)cc1)c1cccc(C)c1 | i | ? | i | / | / | 13%

Compound activity as filed in PubChem.
